Rows were chosen to be rich in hits. Some 13% of all compounds tested hit in one or more screens of this group.
USP30 block: inhibitors of human USP30 deubiquitinase | purified USP30, Ub-rhodamine cleavage fluorescence | inhibition, % at 25 µM | hit rate 5.3% among 47,000 | AID 1645860
USP8 inh: blocks human USP8 ubiquitin-rhodamine cleavage; purified USP8, Ub-rhodamine cleavage fluorescence, 30 min; inhibition, % at 20 µM; hit rate 4.2% among 47,000
USP28 block: human USP28 deubiquitinase inhibition | AID 1645857 | inhibition, % at 25 µM | purified USP28, Ub-rhodamine cleavage fluorescence, 30 min | hit rate 3% among 47,000
OTUD3 block: blocks human OTUD3 ubiquitin-rhodamine cleavage; Q5T2D3; purified OTUD3, Ub-rhodamine fluorescence, 2 h; inhibition, % at 25 µM; hit rate 0.7% among 47,000
USP17 block: human USP17-like deubiquitinase inhibition. purified USP17, Ub-rhodamine cleavage fluorescence, 3 h. A8MUK1. hit rate 6.5% among 47,000. inhibition, % at 50 µM
Target sequence (A8MUK1 whole entry, looked up): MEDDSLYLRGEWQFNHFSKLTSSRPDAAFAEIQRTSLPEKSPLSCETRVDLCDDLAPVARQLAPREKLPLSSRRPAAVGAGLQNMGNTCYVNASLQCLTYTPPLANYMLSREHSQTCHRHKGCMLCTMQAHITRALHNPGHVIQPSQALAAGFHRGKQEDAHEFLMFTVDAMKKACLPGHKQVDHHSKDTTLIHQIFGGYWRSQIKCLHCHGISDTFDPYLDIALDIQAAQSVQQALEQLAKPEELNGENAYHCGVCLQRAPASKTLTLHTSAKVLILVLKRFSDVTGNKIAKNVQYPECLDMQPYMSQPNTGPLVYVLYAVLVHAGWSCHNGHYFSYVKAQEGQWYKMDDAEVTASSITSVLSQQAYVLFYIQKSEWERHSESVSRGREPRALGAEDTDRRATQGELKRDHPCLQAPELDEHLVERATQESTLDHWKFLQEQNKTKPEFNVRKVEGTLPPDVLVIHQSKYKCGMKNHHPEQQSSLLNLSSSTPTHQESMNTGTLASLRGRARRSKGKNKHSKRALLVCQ
Numbers without * were called inactive. No stated cut-off is given here; in the data, active means inhibition above about 30%; inactive means the rest.

How did Cc1ccc(-c2cc3c(=O)n(Cc4noc(CN5CCCCC5)n4)ccn3n2)cc1 do in these assays?
USP30 block: 0; USP8 inh: 8; USP28 block: -2; OTUD3 block: -12; USP17 block: 4

Results for Cc1cc(NC(=O)C(=O)NCC2CCN(C(C)C)CC2)no1 ?
USP30 block: 33*; USP8 inh: 8; USP28 block: 2; OTUD3 block: 10; USP17 block: 10

Results for Cc1ccc(S(=O)(=O)N2CCN=C2N2CCCC2)cc1 ?
USP30 block: 11; USP8 inh: 10; USP28 block: 0; OTUD3 block: 5; USP17 block: 7

What do the screens show for `FC(F)(F)c1cccc(Nc2nnc(-c3cccnc3)s2)c1`?
USP30 block: 22; USP8 inh: -21; USP28 block: -2; OTUD3 block: 2; USP17 block: 50*

How did O=C(Nc1ccccc1)c1nc(-c2cn(Cc3ccc(F)cc3)nn2)no1 do in these assays?
USP30 block: 55*; USP8 inh: 26; USP28 block: 37*; OTUD3 block: 5; USP17 block: 23

Results for COc1ccc(CCNC(=O)COc2cc(C)c3ccc(OC)cc3n2)cc1 ?
USP30 block: -31; USP8 inh: -16; USP28 block: -5; OTUD3 block: -7; USP17 block: 46*

What do the screens show for `COC(=O)c1ccc2c(=O)n(CCCCCC(=O)NCCc3ccc(S(N)(=O)=O)cc3)c(=O)[nH]c2c1`?
USP30 block: 88*; USP8 inh: 82*; USP28 block: 86*; OTUD3 block: 21; USP17 block: 27

What do the screens show for `O=C(Cn1cnc2cc([N+](=O)[O-])ccc2c1=O)Nc1ccc2c(c1)OCCO2`?
USP30 block: -26; USP8 inh: -201; USP28 block: 14; OTUD3 block: -13; USP17 block: -3

How did CN1CCN(C(=O)c2ccc3nnc(C4CCN(C(=O)N(C)C)C4)n3c2)CC1 (configuration not stated) do in these assays?
USP30 block: 10; USP8 inh: -88; USP28 block: -5; OTUD3 block: 12; USP17 block: -11

What do the screens show for `O=C(COc1ccccc1-c1nnc(-c2ccccc2)o1)NCc1ccc(F)cc1`?
USP30 block: 23; USP8 inh: 56*; USP28 block: 11; OTUD3 block: 13; USP17 block: 22

Results for COc1ccc(Cl)cc1NC(=O)C1[C@@H]2C(=O)N(Cc3ccc4c(c3)OCO4)C(=O)[C@@H]2[C@H]2c3ccccc3C=CN12 (some centres not stated) ?
USP30 block: -99; USP8 inh: 72*; USP28 block: 45*; OTUD3 block: 14; USP17 block: 24

What do the screens show for `O=C(NCc1ccccc1Cl)c1nc(-c2ccc3[nH]ccc3c2)no1`?
USP30 block: 47*; USP8 inh: 19; USP28 block: 18; OTUD3 block: -4; USP17 block: 49*

Results for Cc1cc(=O)[nH]c(Sc2c(-c3ccccc3)c3cc([N+](=O)[O-])ccc3[nH]c2=O)n1 ?
USP30 block: -83; USP8 inh: -34; USP28 block: 10; OTUD3 block: -4; USP17 block: 5

Results for FC(F)(F)c1cccc(Nc2nc(-c3ccccn3)nc3ccccc23)c1 ?
USP30 block: 52*; USP8 inh: 22; USP28 block: 88*; OTUD3 block: -4; USP17 block: 74*

Results for O=C(C1CCCCC1)N1CCCC1c1[nH]ncc1-c1ccccc1F (configuration not stated) ?
USP30 block: -25; USP8 inh: -9; USP28 block: -10; OTUD3 block: -9; USP17 block: -10

Results for Cn1c(=O)c(N2CCCC(C(=O)O)C2)nc2cccnc21 (configuration not stated) ?
USP30 block: -10; USP8 inh: 5; USP28 block: -2; OTUD3 block: -5; USP17 block: 0

Results for CN(C)c1cccc(C(=O)Nc2cc(-c3cccnc3)no2)c1 ?
USP30 block: 16; USP8 inh: 21; USP28 block: 23; OTUD3 block: 7; USP17 block: 51*

How did O=C(NC(CO)Cc1ccccc1)c1nc(-c2cccc3[nH]ccc23)no1 (configuration not stated) do in these assays?
USP30 block: 14; USP8 inh: 10; USP28 block: 21; OTUD3 block: 13; USP17 block: 3

What do the screens show for `O=C(CSc1ccccc1)Nc1cccc2nsnc12`?
USP30 block: 24; USP8 inh: 53*; USP28 block: 28; OTUD3 block: 11; USP17 block: 32*

How did Cc1nc2nc(SCC(=O)NCc3ccc4c(c3)OCO4)nn2c(C)c1Cc1ccccc1Cl do in these assays?
USP30 block: 18; USP8 inh: 5; USP28 block: 12; OTUD3 block: 4; USP17 block: 10

What do the screens show for `O=C(COc1ccc(Cl)cc1Cl)Nc1ccccc1-c1nc2ccccc2[nH]1`?
USP30 block: 10; USP8 inh: 27; USP28 block: 10; OTUD3 block: 17; USP17 block: 84*

How did COc1ccccc1CC(=O)NC(C)c1nc(-c2cccnc2)n[nH]1 (configuration not stated) do in these assays?
USP30 block: 0; USP8 inh: -6; USP28 block: -3; OTUD3 block: -5; USP17 block: 0

Results for O=C(Cc1cccc2ccccc12)Nc1ccc(N2CCCCC2)cc1 ?
USP30 block: -8; USP8 inh: 11; USP28 block: -3; OTUD3 block: -5; USP17 block: -3

What do the screens show for `Cc1nc2nc(NC(=O)C3CCCCC3)[nH]n2c(=O)c1Cc1ccccc1`?
USP30 block: 29; USP8 inh: 24; USP28 block: 9; OTUD3 block: 11; USP17 block: 16

How did Cc1cc(C)cc(NC(=O)Cc2csc(NC(=O)Nc3cccc(Cl)c3)n2)c1 do in these assays?
USP30 block: 32*; USP8 inh: 25; USP28 block: 24; OTUD3 block: 17; USP17 block: 12

Results for Cc1ccc(NC(=O)Cn2c(-n3nc(C)cc3C)nc3c(c2=O)CCCC3)c(C)c1 ?
USP30 block: 31*; USP8 inh: 24; USP28 block: 8; OTUD3 block: 13; USP17 block: 59*

Results for Cc1oc2ccc(NS(=O)(=O)c3ccc(F)cc3)cc2c1C(=O)OCc1ccccc1 ?
USP30 block: 26; USP8 inh: 9; USP28 block: 60*; OTUD3 block: 7; USP17 block: 6

How did Cc1ccc(NC(=O)COc2ccc(-c3nc(C(C)C)no3)cc2)c(F)c1 do in these assays?
USP30 block: 32*; USP8 inh: 21; USP28 block: 6; OTUD3 block: 10; USP17 block: 37*

Results for COc1ccc(CNC(=O)c2nnc(C(=O)Nc3ccc(F)cc3)s2)cc1 ?
USP30 block: 17; USP8 inh: 21; USP28 block: 9; OTUD3 block: 3; USP17 block: 8

What do the screens show for `Cc1c(C(=O)NCc2ccccc2Br)cc(-c2ccccc2)n1C`?
USP30 block: 32*; USP8 inh: 27; USP28 block: 22; OTUD3 block: 24; USP17 block: 20

How did CCCOc1ccc(C2CN3C(=O)CN(Cc4ccco4)C(=O)[C@]3(C)c3[nH]c4ccccc4c32)cc1OC (some centres not stated) do in these assays?
USP30 block: 10; USP8 inh: -29; USP28 block: 3; OTUD3 block: 8; USP17 block: 1

Results for CCCc1cc(C2CCCN2C(=O)Nc2cccc(C)c2)no1 (configuration not stated) ?
USP30 block: 11; USP8 inh: 3; USP28 block: -4; OTUD3 block: -3; USP17 block: -5
